Laboratory results from PubChem BioAssay (NCI).
Compounds without any hit were thinned out: in the full panel of roughly 83,000, 20% have a hit.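 For each line, cells grew in 96-well plates with the test compound present at a single concentration for 48 hours.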 Calls of active or inactive are those of the source. How the source made its calls: active means growth percent below 10; inactive means the rest.

Columns and labels:
Test in all cases: NCI-60 one-dose screen, 48 h (100 = growth as untreated, 0 = no growth, -100 = all killed)
Settings in all cases: 10 µM unless noted
[1] = test system: MOLT-4 leukemia
[2] = test system: SR leukemia
[3] = test system: RPMI-8226 leukemia
[4] = test system: OVCAR-8 ovarian
[5] = test system: OVCAR-5 ovarian
[6] = test system: OVCAR-4 ovarian
[7] = test system: SK-OV-3 ovarian
[8] = test system: IGROV1 ovarian
[9] = test system: OVCAR-3 ovarian
[10] = test system: HS 578T breast

Measured: growth

COc1cccc(C=NC(Cc2cnc[nH]2)C(=O)O)c1O (stereo not given)
inactive: [1] 120% | [2] 132% | [3] 48.1% | [4] 81.1% | [5] 85.5% | [6] 95.9% | [7] 102% | [8] 64.8% | [9] 102% | [10] 122%

Clc1cccc(NCOOC2(OOCNc3cccc(Cl)c3)CCCCC2)c1
inactive: [1] 72.4% | [3] 53.1% | [4] 30.3% | [5] 82.5% | [6] 107% | [7] 94.7% | [9] 79.7% | [10] 98.4%
active: [2] -41.4% | [8] -33.2%

COc1ccc(/C=C\c2cc(OC)c(OC)c(OC)c2)c(NS(=O)(=O)c2ccc(Cl)cc2)c1O
inactive: [1] 10.1% | [5] 49.2% | [6] 33.1% | [7] 21.9% | [8] 30.1% | [10] 10.9%
active: [2] 7.33% | [3] 7.02% | [4] 2.97% | [9] -31.1%

O=C(CC1(O)C(=O)N(Cc2ccccc2)c2ccccc21)c1ccc(C(=O)NCC2CCC3(CC2)OOC2(CCCCC2)OO3)cc1 (stereo not given)
inactive: [5] 21% | [7] 54.3%
active: [1] -49.9% | [2] -49.3% | [3] -26.7% | [4] -14.8% | [6] -36.6% | [8] -41.8% | [9] -82.4% | [10] -6.26%

COC(=O)C1CCC(NC(=O)c2csc([C@@H](C[C@H](C(C)C)N(C)C(=O)[C@@H](NC(=O)[C@H]3CCCCN3C)C(C)C)OC(C)=O)n2)CC1 (stereo not given in full)
inactive: [1] 18.1% | [2] 20.1% | [3] 25.7% | [4] 19.3% | [5] 53% | [6] 45.3% | [7] 20.8% | [8] 28.3% | [10] 42.6%
active: [9] -37.6%

CC(=O)OC1CCC2C3CCC4=C/C(=N/OC(=O)c5ccc(N(CCCl)CCCl)cc5)CCC4(C)C3CC(C)C12 (stereo not given)
inactive: [1] 57.7% | [3] 70.8% | [4] 54.5% | [5] 101% | [6] 72% | [7] 114% | [9] 59.7% | [10] 26.3%
active: [2] -7.87% | [8] -59.1%

COc1ccc(/C=C\c2cc(OC)c(OC)c(OC)c2)c(NS(=O)(=O)c2ccc(C)cc2)c1O
active: [9] -30.9%
inactive: [1] 20.8% | [2] 17.2% | [3] 31.5% | [4] 25.1% | [5] 38.8% | [6] 31.5% | [7] 25.1% | [8] 32.2% | [10] 39.9%

CS(=O)(=O)CCN1CC2CCCC(C2)C1
inactive: [1] 102% | [2] 93.9% | [3] 101% | [4] 104% | [5] 102% | [6] 102% | [7] 100% | [8] 115% | [9] 110% | [10] 102%

C[C@]12CC[C@H]3[C@@H](CC4SC(N)=NC45C/C(=N/NC(N)=O)CC[C@]35C)[C@@H]1CCC2=O (stereo not given in full)
inactive: [1] 13.4% | [5] 72.9% | [7] 101% | [10] 36.4%
active: [2] -21.8% | [3] -6.28% | [4] -2.26% | [6] -19.1% | [8] 2.9% | [9] -32.3%

C[n+]1c(/C=C/c2ccc(N(CCCl)CCCl)cc2)sc2ccccc21
inactive: [1] 36.8% | [2] 19.7% | [3] 27.5% | [4] 30% | [5] 103% | [6] 72.9% | [7] 55.1% | [8] 75% | [9] 25.5% | [10] 98.8%

CCCC(C)C1(CC)C(=O)NC(=O)N(C)C1=O (stereo not given)
inactive: [1] 101% | [2] 95% | [3] 103% | [4] 98.8% | [5] 109% | [6] 108% | [7] 89.3% | [8] 96.6% | [9] 108% | [10] 99.4%

OCCNC(Cc1ccccc1)c1ccc2c(c1)OCO2 (stereo not given)
inactive: [1] 82.6% | [2] 99.1% | [3] 102% | [4] 98.7% | [5] 105% | [6] 117% | [7] 74.7% | [8] 107% | [9] 100% | [10] 103%

CC12CCC(O)CC1=CCC1C2CCC2(C)C(O)CCC12 (stereo not given)
inactive: [1] 114% | [2] 106% | [3] 94.6% | [4] 112% | [5] 97.3% | [6] 110% | [7] 118% | [8] 113% | [9] 104% | [10] 105%

O=C(Nc1ccncc1F)c1cn(CC2CC2)c2ccccc12
inactive: [1] 101% | [2] 116% | [3] 91.9% | [4] 101% | [5] 113% | [6] 97.7% | [7] 105% | [8] 109% | [9] 110% | [10] 98.7%

CCOC(=O)[C@@H](C)C[C@H](Cc1ccccc1)NC(=O)c1csc([C@@H](C[C@H](C(C)C)N(C)C(=O)[C@@H](NC(=O)[C@H]2CCCCN2C)C(C)(C)CC)OC(C)=O)n1
active: [2] -4.98% | [3] -1.78% | [9] 2.01% | [10] -9.16%
inactive: [1] 13.5% | [4] 10.6% | [5] 28% | [6] 30.4% | [7] 26.9% | [8] 14.5%

CN(C)CCCOc1ccc2c(c1)c(C(=O)C(=O)NCCO)cn2Cc1ccccc1
inactive: [1] 111% | [2] 115% | [3] 106% | [4] 98.1% | [5] 108% | [6] 105% | [7] 110% | [8] 99.6% | [9] 108% | [10] 99.6%

CC(=O)OC[C@]1(C)C=C2C(=O)[C@](C)(O)C3(CC3)C(C)=C2[C@H]1OC(=O)N(C)CCN(C)C(=O)OC(C)(C)C
inactive: [1] 10.5% | [2] 14% | [3] 32.9% | [10] 17.5%
active: [4] -12% | [5] 3.2% | [6] -2.23% | [7] 1.41% | [8] 1.75% | [9] -8.01%

C[N+](C)(C)Cc1cc(Cl)ccc1O
inactive: [1] 96.9% | [2] 104% | [3] 76.3% | [4] 99.4% | [5] 101% | [6] 92.8% | [7] 110% | [8] 95.1% | [9] 109% | [10] 103%

CC(=O)O[C@H]1C(=O)[C@@]2(C)[C@H]([C@H](OC(=O)c3ccccc3)[C@]3(O)C[C@H](OC(=O)[C@H](OC(=O)OCC4COC(C)(C)O4)[C@@H](NC(=O)c4ccccc4)c4ccccc4)C(C)=C1C3(C)C)[C@]1(OC(C)=O)CO[C@@H]1C[C@@H]2O (stereo not given in full)
inactive: [1] 35.8% | [2] 35.7% | [3] 13% | [4] 39.3% | [5] 20.8% | [6] 79% | [7] 48.5% | [8] 35.3% | [9] 15% | [10] 30.5%

C[C@]12CCc3sc(NCCc4ccccc4)nc3C1=CC[C@@H]1[C@@H]2CC[C@]2(C)C(=O)CC[C@@H]12
inactive: [4] 72.1% | [5] 100% | [6] 74.2% | [7] 112% | [8] 88% | [10] 75.5%
active: [1] 4.71% | [2] 0.916% | [3] -5.28% | [9] 6.41%

CC(=O)OC[C@]1(C)C=C2C(=O)[C@](C)(O)C3(CC3)C(C)=C2[C@H]1O
active: [2] 9.64% | [4] -0.446% | [5] -14.4% | [6] -9.54% | [7] -40.4% | [8] -31.1% | [9] -29.4% | [10] -21.5%
inactive: [1] 12.2% | [3] 75.8%

C[C@@H]1CCC2[C@@H](C)[C@H](OC(=O)CCC(=O)NCCNC(=O)Cc3cc(=O)oc4cc(N(C)C)ccc34)O[C@@H]3O[C@]4(C)CC[C@@H]1C23OO4 (stereo not given in full)
inactive: [1] 31.3% | [3] 15.1% | [4] 23.8% | [5] 49% | [6] 49.1% | [7] 92.3% | [8] 55% | [9] 37.7% | [10] 49.5%
active: [2] -16.8%
